# Bioassay records as filed in PubChem BioAssay.
# The list is not random: actives were taken first. Their share in the collection is about 6.6%.
# KB-3-1 tox: KB-3-1 parental cell cytotoxicity; KB-3-1 viability, CellTiter-Glo ATP luminescence, 72 h; Potency, µM (series often up to 46.1 µM), usual class: cytotoxic; actives 1.4% (n = 400,000); AID 1347075; further: nearly all actives have a fitted effect of over 60% in size
#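 KB-3-1 parental drug-naive adenocarcinoma cells in DMEM/10% FBS, incubated 72 h at 37 C with pin-transferred compounds across a concentration series. Viability by CellTiter-Glo luminescence; concentration-response curves fitted after normalization.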
# RGS4 inhibitor: human RGS4 inhibition; actives 0.039% (n = 390,000); AID 504845; Transcreener GDP fluorescence polarization, RGS4-accelerated GTP hydrolysis; Potency, µM (doses to about 114 µM), hits mostly inhibitors; further: nearly all actives have a fitted effect of over 75% in size
# Target sequence (P49798 whole entry, looked up): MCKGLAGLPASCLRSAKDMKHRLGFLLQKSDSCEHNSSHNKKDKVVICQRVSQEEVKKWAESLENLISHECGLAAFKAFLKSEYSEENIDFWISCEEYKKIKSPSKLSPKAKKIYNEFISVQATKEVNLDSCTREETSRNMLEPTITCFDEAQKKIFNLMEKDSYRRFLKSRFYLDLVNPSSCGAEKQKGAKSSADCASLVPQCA
#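 MLSMR compounds (23 nl, pin-transferred) preincubated 10 min at room temperature with a 500nM (2x) first reagent, then RGS4 at 900nM (2x) plus Transcreener GDP mix added; fluorescence polarization (620/688 nm) read before and after 90 min at 30 °C.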
# SW480 rerep: induces DNA re-replication in SW480 colon adenocarcinoma cells. actives 1.8% (n = 340,000). Potency, µM (series often up to 46.1 µM), most hits filed as activators. SW480 DNA re-replication, Hoechst DNA content imaging, 48 h; further: nearly all actives have a fitted effect of over 55% in size
#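 Quantitative HTS format with DMSO vehicle controls; 48 hr drug incubation at 37 C, then 40 min Hoechst staining and scanning imager measurement at 405 nm excitation.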
# MCF10A rerep: induces DNA re-replication in MCF 10a normal breast cells; MCF 10A DNA re-replication, Hoechst nuclear intensity, 48 h; Potency, µM (series often up to 46.1 µM), hits mostly activators; actives 2.9% (n = 350,000); AID 624296; further: nearly all actives have a fitted effect of over 50% in size
# PTAP TSG101 blk: blocks PTAP/TSG101 interaction to inhibit HIV-1 budding. Fluorescence polarization, FITC-PTAP peptide / Tsg101 binding. Potency, µM (series often up to 115 µM), usual class: inhibitors. 340,000 tested, under 10 active. AID 493005; active means well fitted inhibition curve with a large enough effect in the main read-out, with a control signal flat, not every such curve was filed as active; inconclusive means small, poorly fitted or top-dose-only effect, or effect the other way, or a change in a side signal; inactive means no such curve, though single readings can be large or run the other way
# Target sequence (Q99816 whole entry, looked up): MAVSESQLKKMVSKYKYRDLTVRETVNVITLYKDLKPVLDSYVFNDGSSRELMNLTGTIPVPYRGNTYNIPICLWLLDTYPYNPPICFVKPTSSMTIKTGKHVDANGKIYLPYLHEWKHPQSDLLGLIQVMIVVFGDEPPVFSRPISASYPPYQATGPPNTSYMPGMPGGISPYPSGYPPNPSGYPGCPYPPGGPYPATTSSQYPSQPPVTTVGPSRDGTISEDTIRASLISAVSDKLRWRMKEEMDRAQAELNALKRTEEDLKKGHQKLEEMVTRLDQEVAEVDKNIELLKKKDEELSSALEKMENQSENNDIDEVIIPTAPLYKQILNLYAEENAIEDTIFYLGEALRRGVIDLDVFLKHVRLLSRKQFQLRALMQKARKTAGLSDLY
#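 Compounds were pin-transferred onto Tsg101 binding domain (10 uM final) in HEPES pH 7.5 buffer, then FITC-PTAP peptide was added at 50 nM final. After 20 min at RT, polarization reported peptide displacement across a qHTS concentration series.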
# KB-V1 MDR tox: kills drug-selected multidrug resistant KB-V1 cells; KB-V1 MDR cells viability, CellTiter-Glo, 72 h; Potency, µM (series often up to 46.1 µM), actives largely listed as cytotoxic; actives 3.4% (n = 400,000); further: nearly all actives have a fitted effect of over 60% in size
#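 Cytotoxicity via CellTiter-Glo luminescence after 72 h compound exposure at 37 degrees C. Cells: drug-selected KB-V1 line, DMEM phenol-red free plus 10% FBS. Compounds tested at multiple concentrations; normalized data fitted to concentration-effect curves.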
# Numbers stand for hits; n = inactive; u = inconclusive; x = no result given; ! = not active in a repeat; [ ] = dose if it differs, or a comment. Unless noted, the call rests on the fitted dose curve; in most records, active means well fitted curve in the direction sought with a large enough effect; inconclusive means small, poorly fitted or top-dose-only effect, or another doubt; inactive means no such curve, though single readings can be large; an effect the other way counts as inactive or inconclusive.
SMILES,KB-3-1 tox,RGS4 inhibitor,SW480 rerep,MCF10A rerep,PTAP TSG101 blk,KB-V1 MDR tox
CCCCSC(=S)NC1CCS(=O)(=O)C1 (configuration not stated),n,n,u,23.1µM,n,n
COC(=O)c1nn(-c2c(C)n(C)n(-c3ccccc3)c2=O)cc1O,n,n,n,4.1µM,n,n
Cc1cc(C(=O)CN2CCN(CC(=O)Nc3cccc(F)c3)CC2)c(C)n1C1CC1,n,n,n,n,n,10µM
Cc1cc(=O)oc2c1ccc1oc(/C(=N/O)c3ccccc3)c(C)c12,u,n,n,u,n,20.6µM
COc1ccccc1C(=O)Nc1ccc2c(c1)CCCN2C(=O)c1cccs1,u,n,n,u,n,n
CCc1ccc(-c2[nH]nc3nc(-c4cc(OC)ccc4OC)cc(C(=O)O)c23)cc1,n,n,x,x,x,u
O=S1(=O)C2CC3C=CC2(CN1Cc1ccccc1)O3 (configuration not stated),x,n,x,x,x,x
Cc1ccc(-c2nc3cccnc3s2)cc1NS(=O)(=O)c1ccc2c(c1)CCCC2,n,n,n,u,n,n
COc1ccc(S(=O)(=O)N2CCC(C(=O)NCCc3ccccc3)CC2)cc1OC,n,n,n,n,n,n
Cc1ccc([N+](=O)[O-])c2cccnc12,n,n,n,n,n,n
CCOC(=O)c1[nH]c2ccc(OC)cc2c1NC(=S)N1CCN(c2ccccc2OC)CC1,8.2µM,n,u,u,n,u
CCOCCCNC(=O)c1cc(=O)[nH]c2ccc(S(=O)(=O)N3CCCC3)cc12,n,n,x,x,x,n
COc1ccc(/C=C2/CCc3ccccc3C2=O)cc1CN1CCOCC1,n,n,n,u,n,u
Cc1nn(CC(C)C(=O)N2CCN(S(=O)(=O)c3ccc(Cl)cc3)CC2)c(C)c1C (configuration not stated),n,n,n,n,n,21µM
CC(C)c1nc2ccccc2c2nnc(SCC(=O)NCc3ccco3)n12,u,n,n,u,n,4.1µM
CCc1cccc(NC(=O)C2CCN(C(=O)c3cnn(-c4ccccc4)c3-n3cccc3)CC2)c1,u,n,x,x,x,u
CCN1CCN(C(=O)c2ccc3c(c2)N(Cc2c(F)cccc2Cl)C(=O)c2ccccc2S3)CC1,x,n,x,x,x,x
CCOC(=O)c1nnn(-c2nonc2-n2cccc2)c1CN1CCC(C)CC1,n,n,u,26µM,n,n
CCOc1ccc(N(CC(=O)Nc2ccccc2Cl)S(C)(=O)=O)cc1,u,n,20.6µM,u,n,u
COc1ccc(/C=C2\CCC(C3CCCC3)C2=O)cc1 (configuration not stated),n,n,n,n,n,n
Cn1c(=O)c2c(-c3ccccc3Cl)n(-c3cc(Cl)ccc3O)cc2n(C)c1=O,n,n,x,x,x,n
Cc1cc(C)n2nc(SCc3nnc(SCc4ccccc4Cl)s3)nc2n1,n,n,n,n,n,n
O=C(O)CCCc1ccc2ccc3cccc4ccc1c2c34,n,n,n,16.4µM,n,n
Cc1ccc(NC(=O)Cn2c(=O)n(CC3CCCO3)c(=O)c3ccccc32)cc1 (configuration not stated),n,n,x,x,x,n
CCOC(=O)c1nnc2c(-c3ccc(Cl)cc3)c(C)nn2c1C,n,n,x,x,x,u
SMILES,KB-3-1 tox,RGS4 inhibitor,SW480 rerep,MCF10A rerep,PTAP TSG101 blk,KB-V1 MDR tox
Cc1nc2ccc(S(=O)(=O)Nc3cccc(-c4nc5cccnc5s4)c3)cc2s1,u,n,n,6.51µM,n,n
COc1cccc(-c2csc(N3CCN(C(=S)Nc4ccccc4OC)CC3)n2)c1,n,n,n,8.2µM,n,u
CCOc1ccc(CCNC(=O)Cn2cccc2C(=O)c2ccccc2C)cc1OCC,n,n,n,n,n,4.61µM
Cc1nn(C(C)(C)C)c(NC(=O)c2ccccc2)c1C#N,n,n,n,n,n,n
Cc1ccc(/C=N/Nc2ncc(Cl)cc2Cl)s1,u,n,5.8µM,n,n,u
CC(=O)c1ccc(OCCCC(=O)Nc2ccc(C)c(S(=O)(=O)N3CCCCC3)c2)cc1,n,n,u,n,n,u
Cc1ccc(C(=O)c2oc3ccccc3c2NC(=O)Cc2coc3cc(C)ccc23)cc1,n,n,x,x,x,n
COc1ccc(-c2noc(CCC(=O)NCc3ccc(OC)cc3OC)n2)cc1,n,n,x,x,x,n
CN1C(=O)c2cccc3c(N(C)C)ccc(c23)C1=O,n,n,n,n,n,12µM
CCOC(=O)c1ccc(-c2ccc(/C=C(\C#N)C(=O)Nc3c(C)cccc3Cl)o2)cc1,n,n,x,x,x,n
COc1ccc(NS(=O)(=O)c2ccc(Cl)c(NC(=O)c3ccccc3F)c2)cc1,x,n,n,n,n,x
Cc1ccc2nc(/C(C#N)=C/c3cn[nH]c3-c3ccc(F)cc3)[nH]c2c1,u,n,u,13µM,n,u
CCc1c(C)c2cc(Cl)c(O)c(CN3CCCC3)c2oc1=O,n,n,21µM,u,n,n
CCOc1cc(C(=O)CSc2nnc(CNc3ccc(Cl)cc3)o2)ccc1NC(=O)CC,u,n,n,u,n,20.6µM
NC(=O)c1ccsc1NC(=O)c1ccc([N+](=O)[O-])o1,u,n,u,3.7µM,n,u
Cc1cc(Cl)ccc1OCc1n[nH]c(=S)n1C1CCCCC1,n,n,n,26µM,n,n
Cc1ccc(-c2csc(NC(=O)c3cc([N+](=O)[O-])ccc3N3CCOCC3)n2)cc1,n,n,n,n,n,n
Cc1occc1-c1nnc(SCC(=O)Nc2nc(-c3ccccc3)cs2)o1,n,n,u,18µM,n,n
O=C(c1cc(F)ccc1F)C1CCCN(C(=O)c2ccc(F)cc2Cl)C1 (configuration not stated),n,n,n,u,n,12µM
N#C/C(=C\c1ccncc1)c1nc2ccccc2[nH]1,n,n,n,u,n,n
COC(=O)c1ccccc1OCCOCCOc1cccc2ccc(C)nc12,n,n,n,n,n,u
C=Cc1ccc(CSc2nc(-c3ccc(OC)cc3)nc3c2Cc2c(CO)cnc(C)c2O3)cc1,n,n,x,x,x,n
O=C(Nc1ccc(-c2csc(Nc3ccccc3)n2)cc1)c1cc([N+](=O)[O-])cc(C(F)(F)F)c1,15µM,n,n,n,n,u
O=C(Nc1ccc2c(c1)OCCO2)c1cc(-c2ccccc2)nc2ccccc12,n,n,n,n,n,n
